Results on 88 compounds are retold here after ChEMBL document CHEMBL4888484, “Replenishing the malaria drug discovery pipeline: Screening and hit evaluation of the MMV Hit Generation Library 1 (HGL1) against asexual blood stage Plasmodium falciparum ,using a nano luciferase reporter read-out” (2022).

Out of some 150,000 compounds screened, about 540 (0.36%) showed an effect of 50% or more. This is one part of a sample in which strong results are shown more often than they occur.

This assay relates to Plasmodium falciparum. In words: Primary screen in NF54 nanoGlo assay, in single point, at 2uM, 72h; a lower Z score goes with more inhibition. It counts as functional, Erythrocyte. The following applies: timepoint 72 hour.
The term % Inhibition denotes the relative decrease from the control value, in per cent. Consider `Cc1ccc(CNC(=O)[C@]2(C)Cn3nc(C)cc3C(=O)N2c2ccc3c(c2)OCCO3)cc1`, for which the “% Inhibition” value is recorded as -1% and the Z score came out at 0.18.
Taken in the same sequence, the figures for `O=C(N[C@H]1C[C@@H]2C[C@H]1N(C(=O)c1ccccc1C(F)(F)F)C2)c1cccnc1` were 35% and -3.96.
In the case of `O=C(NC1=NN2C(=NC(c3ccccc3)=C[C@H]2c2ccc(F)cc2)N1)c1ccccc1`, the “% Inhibition” value is reported as -11% and the Z score is listed as 1.69.
Regarding `COc1cccc(-c2nc(C)c(C(=O)NC[C@@H]3CCCN4CCCCC34)s2)c1` (stereo partly specified), the “% Inhibition” value worked out at -1% and the Z score is 0.17.
The corresponding values for `CCOc1ccc(-c2nc(Cn3ccnn3)co2)cc1` are -6% and 1.08.
Taken in the same sequence, the figures for `CC(=O)Nc1ccc(-c2cc(-c3ccccc3)nc(-c3ccccc3)n2)cc1` were -14% and 2.76.
Taken in the same sequence, the figures for `Cn1c(N)c(S(=O)(=O)N2CCN(c3ccccc3Cl)CC2)c(=O)n(C)c1=O` were 59% and -11.06.
As to `O=C(CN1C=CCC=C1c1nc(-c2ccc(Br)cc2)cs1)c1ccccc1`, the “% Inhibition” value amounted to 65% and the Z score was -4.25.
The corresponding values for `O=C(NCc1ccc(Br)cc1)NC1CC2OCCCC12` (stereo unspecified) are -11% and 1.4.
The corresponding values for `c1cnc(NCc2cnc(N3CCCC3)s2)cn1` are -3% and 0.38.
Take `FC(F)[C@H](NCc1nnc(C2CC2)s1)c1ccccc1`: the “% Inhibition” value was found to be 2% and the Z score is recorded as -0.43.
`CCN1CCOC(C(=O)N2CCCC(COc3ccccc3)C2)C1` (stereo unspecified): the “% Inhibition” value is recorded as -11% and the Z score is listed as 1.91.
The corresponding values for `Cc1ccc(C(=O)N(Cc2cccc(F)c2)c2ccc(CC(=O)N[C@@H](C)c3ccccc3)cc2)cc1` are 74% and -8.26.
As to `Cc1cccc(N2C(=O)C3C4C=CC(C4=C4CCCCC4)C3C2=O)c1` (stereo unspecified), the “% Inhibition” value is recorded as 0% and the Z score is given as 0.03.
For the compound `N#Cc1cc(OCC(F)F)nc2ccccc12`, the “% Inhibition” value is on record as -5% and the Z score is 0.76.
As to `Fc1ccccc1N1CCN(C2CCN(Cc3c[nH]c4ccccc34)CC2)CC1`, the “% Inhibition” value is reported as 67% and the Z score is -0.71.
Taken in the same sequence, the figures for `Cc1onc(-c2ccccc2Cl)c1C(=O)NCC1(c2ccc(F)cc2)CCOCC1` were -13% and 2.28.
For `Cc1c(Cl)cccc1NC(=O)c1sccc1S(=O)(=O)N1CCc2ccccc2C1`, the “% Inhibition” value is given as 1% and the Z score is reported as -0.1.
The corresponding values for `CCOC(=O)NCCC(=O)NCCC[C@H]1CCCCO1` are -4% and 0.49.
Taken in the same sequence, the figures for `COc1cc(C)c2[nH]c3c(c(=O)c2c1)CN(CC(=O)Nc1ccc2c(c1)OCCO2)CC3` were 52% and -1.23.
In the case of `CC[C@H](Oc1ccccc1C)c1nnc(C2(c3ccccc3)CC2)o1`, the “% Inhibition” value is -15% and the Z score was 1.76.
As for `Cc1ccc(NC(=O)Cc2nnc(-c3cnccn3)o2)c(Cl)c1`, the “% Inhibition” value was -12% and the Z score amounted to 1.25.
In the case of `Cc1c(-c2nn(-c3ccccc3)c(-c3cnn(C)c3C)c2Cl)cnn1C`, the “% Inhibition” value was found to be 39% and the Z score was -4.45.
On to `C[C@H]1CCc2c(cnc3c(C(=O)NCc4ccccc4)cnn23)C1`, for which the “% Inhibition” value is 33% and the Z score was determined as 0.71.
As for `Cc1ncc2ncccc2c1Br`, the “% Inhibition” value is on record as -4% and the Z score is 0.8.
As to `CC1(C)C(CNC(=O)CCn2cc(C(N)=O)c(=O)[nH]c2=O)C1(C)C`, the “% Inhibition” value is on record as 19% and the Z score is -2.23.
Regarding `O=c1[nH]c2ccc(NCc3cc(Cl)ccc3OCc3ccccc3F)cc2[nH]1`, the “% Inhibition” value turned out to be 2% and the Z score is on record as -0.36.
`CCc1cccc(NC(=O)Cc2nc(-c3cccnc3)n[nH]2)c1`: the “% Inhibition” value was found to be -13% and the Z score was 2.1.
Turning to `COc1ccccc1N(CC(=O)N[C@H](C)c1ccccc1)S(=O)(=O)c1ccc(C)cc1`, the “% Inhibition” value is 1% and the Z score was found to be -0.13.
The corresponding values for `C[C@@H](CNc1nc(-c2ccccc2)nc2nc(-c3ccc(Cl)cc3)oc12)N1CCCCC1` are 79% and -10.9.
The corresponding values for `OCCN(CCO)C[C@H](O)COc1c(Br)cc(Br)cc1Br` are -7% and 1.05.
Turning to `COc1cc(Cl)c(CNC(C)(C)CO)cc1OC`, the “% Inhibition” value is recorded as 4% and the Z score is -0.67.
For the compound `COC1CCCCC1NC(=O)Nc1cccc(-c2ncc(C)o2)c1` (stereo unspecified), the “% Inhibition” value is given as -3% and the Z score was 0.66.
The corresponding values for `CC(C)(C)[C@H]1CCc2c(sc(NC(=O)c3cc(-c4ccccc4)nc4ccccc34)c2C#N)C1` are 13% and -1.58.
For the compound `Nc1c(-c2nc3ccccc3[nH]2)c2nc3ccccc3nc2n1Cc1ccccc1F`, the “% Inhibition” value was 78% and the Z score is recorded as -5.76.
Taken in the same sequence, the figures for `Cn1nc2c(c1C(=O)NCc1csc(N)n1)CCCC2` were 5% and -0.77.
For the compound `c1ccc2c[n+](Cc3ccc4ccccc4n3)ccc2c1`, the “% Inhibition” value worked out at 59% and the Z score was -7.39.
Take `CCC(C)(CC)[C@@](O)(C#CC[N+]1(Cc2ccccc2Cl)CCCCC1)c1ccccc1`: the “% Inhibition” value is 39% and the Z score stood at -4.45.
Regarding `Cc1nonc1CC(=O)NCCCn1ccnn1`, the “% Inhibition” value worked out at -4% and the Z score is given as 0.49.
Take `O=C(NC1CC1)c1ccccc1C(=O)c1ccc(F)cc1`: the “% Inhibition” value was -8% and the Z score is 1.02.
On to `CCOc1ccc(-c2noc([C@@H]3Cc4ccccc4N3C(C)=O)n2)cc1Cl`, for which the “% Inhibition” value is reported as 19% and the Z score stood at -2.19.
Taken in the same sequence, the figures for `COCCN1C[C@@H](c2nc(C3CCOCC3)n[nH]2)CCC1=O` were -5% and 0.81.
Turning to `C[N+]1(CCCC(=O)c2ccc3c(c2)OCCO3)CCC(c2ccccc2)C1` (stereo unspecified), the “% Inhibition” value is listed as 73% and the Z score is recorded as -8.3.
The corresponding values for `Cc1nc[nH]c1CN(Cc1c(C)nn(C)c1C)C(C)C` are -7% and 0.99.
Taken in the same sequence, the figures for `CCCN1CCn2nc(-c3nc4cc(OC)ccc4[nH]3)cc2C1` were -3% and 0.27.
The corresponding values for `CCC(C)(C)NC(=O)Cn1c(C)ccc(NS(=O)(=O)c2ccc(C)cc2)c1=O` are -4% and 0.69.
Regarding `Cc1cc(C)nc(O[C@H]2CCCN(C(=O)c3cccn(C)c3=O)C2)n1`, the “% Inhibition” value is listed as -2% and the Z score came to 0.22.
The corresponding values for `COc1ccc(C(=O)OCC(=O)Nc2cc(C3CC3)nn2-c2ccccc2)c(O)c1` are -7% and 1.34.
On to `O=C(CN1CCN(CC(=O)c2ccccc2)CC1)c1ccccc1`, for which the “% Inhibition” value came out at 0% and the Z score is -0.02.
Turning to `C[C@H](OC(=O)CNC(=O)OC(C)(C)C)C(=O)N1CCCCCC1`, the “% Inhibition” value is recorded as -12% and the Z score amounted to 1.29.
Regarding `Fc1ccc(C2=C[C@@H](c3ccc(Cl)cc3)N3N=C(c4ccc(Cl)cc4)NC3=N2)cc1`, the “% Inhibition” value was 96% and the Z score was -14.66.
Taken in the same sequence, the figures for `CCn1nnc2cc(C(=O)N3CCN(C(c4ccccc4)c4ccccc4)CC3)ccc21` were 32% and -3.63.
The corresponding values for `Cc1cc(C(=O)NC2(c3ncccn3)CCOCC2)c(C)s1` are -4% and 0.7.
The corresponding values for `C[C@@]1(C(=O)NCc2ccccc2)Cn2nc(-c3ccccc3)cc2C(=O)N1C1CC1` are 9% and -1.39.
Take `CCn1ncc(C(CC(=O)c2ccccc2)CC(=O)c2ccccc2)c1C`: the “% Inhibition” value is -8% and the Z score was 1.07.
Taken in the same sequence, the figures for `COC(=O)c1cc(OC)ccc1-c1cccc(C(=O)N2CCNC[C@@H]2C)c1` were -17% and 1.67.
Consider `CC(C)C[C@H]1CCCN(CC(=O)N2CC(=O)Nc3ccccc32)C1`, for which the “% Inhibition” value is recorded as -1% and the Z score is recorded as 0.19.
The corresponding values for `CCOc1ccc(-c2cn(Cc3ccncc3)nn2)cc1Cl` are -10% and 2.05.
Taken in the same sequence, the figures for `CCc1cnc(CN2CCC[C@H]2c2noc(CC)n2)o1` were -10% and 1.41.
Turning to `CCN(CC)Cc1cn2ccccc2c1C#N`, the “% Inhibition” value amounted to -12% and the Z score was 1.72.
Turning to `CC1(C)[C@H]2CC=C(CCNc3nc(-c4ccncc4)nc4c3CNC4)[C@@H]1C2`, the “% Inhibition” value is on record as 0% and the Z score is -0.03.
Taken in the same sequence, the figures for `CN(c1ccc2c(c1)CCO2)S(C)(=O)=O` were 13% and -1.53.
The corresponding values for `Cc1cc(N(C)CCC2CC2)nc([C@H](C)N(C)CCC2CC2)n1` are 59% and -9.38.
The corresponding values for `COC(C(=O)N1C[C@H](C(=O)O)[C@@H](c2ccc(Br)cc2)C1)C1CC1` (stereo partly specified) are -1% and 0.13.
Regarding `O=C(Nc1ccc2c(c1)OCCCO2)c1ccco1`, the “% Inhibition” value is 29% and the Z score amounted to -3.9.
As to `COc1ccc(CCNC(=O)N2CC=C(C(F)(F)F)CC2)cc1F`, the “% Inhibition” value is listed as 6% and the Z score is listed as -1.17.
The corresponding values for `CN1CCC(N(C)CC(NCC2CCC=CO2)c2ccccc2)CC1` (stereo unspecified) are -4% and 0.49.
As for `CC1CCC(C(C)C)C(OC(=O)COC(=O)c2ccncc2)C1` (stereo unspecified), the “% Inhibition” value is -10% and the Z score was 1.31.
Taken in the same sequence, the figures for `COc1ccccc1CCNC(=O)c1ccccc1N1CCC(NS(=O)(=O)c2ccc(F)cc2)CC1` were 11% and -1.5.
The corresponding values for `CCN(CC)C(=O)c1cnc2snc(C)c2c1N1CCC(C(=O)Nc2c(C)cc(C)cc2C)CC1` are 54% and -10.3.
Take `C[C@@]1(C(=O)NCc2ccccc2)Cn2nc(-c3ccccc3)cc2C(=O)N1c1ccc2c(c1)OCCO2`: the “% Inhibition” value is 52% and the Z score is listed as -8.25.
With `O=C(N[C@@H]1CN(Cc2ccccn2)CCC[C@H]1O)c1ccc(OCc2ccccc2)cc1`, the “% Inhibition” value was 59% and the Z score was -6.9.
Take `CC(C)(C)n1nc2nc(NCCN3CCCCC3)nc(-c3ccc(F)c(Cl)c3)c2c1N`: the “% Inhibition” value came to 75% and the Z score is reported as -7.01.
The corresponding values for `CCc1c2c(=O)n(-c3nc4ccccc4s3)[nH]c2cc(=O)n1CCCN1CCOCC1` are 81% and -10.48.
Taken in the same sequence, the figures for `COc1ccccc1CN1Cc2ccccc2O[C@@H](C)C1=O` were -5% and 0.61.
As for `Cc1ccccc1-n1c(=O)c2sccc2n(CC(=O)Nc2ccc(N(C)C)cc2)c1=O`, the “% Inhibition” value is listed as 2% and the Z score is given as -0.2.
As for `O=C(COc1ccccc1Cl)Nc1ccc(C2(c3ccc(NC(=O)COc4ccccc4Cl)cc3)c3ccccc3-c3ccccc32)cc1`, the “% Inhibition” value is reported as 38% and the Z score is given as -1.02.
Regarding `O=C(Cn1cnc(-c2nc(-c3ccccc3)cs2)c1)Nc1ccc(F)cc1`, the “% Inhibition” value is given as -8% and the Z score is recorded as 0.99.
For `COC(=O)[C@H]1CCc2nnc(Cc3ccc(F)cc3)n2C1`, the “% Inhibition” value is reported as -9% and the Z score is on record as 1.42.
Take `CN(C(=O)Cn1c(=O)n(C)c(=O)c2ccccc21)C1CCCCC1`: the “% Inhibition” value turned out to be -1% and the Z score is given as 0.19.
On to `O=C(CCc1ccc(Cl)c(F)c1)N1CC(N2CCc3ccccc3C2)C1`, for which the “% Inhibition” value is given as -9% and the Z score came out at 1.44.
The corresponding values for `Cc1ccc(Cc2nnc(NC(=O)Cc3ccccc3Cl)o2)c(C)c1` are -13% and 1.44.
Consider `CN(C[C@@H]1CCCN2CCCC[C@H]12)C(=O)Cc1c[nH]c2ccccc12`, for which the “% Inhibition” value is reported as -1% and the Z score was 0.06.
In the case of `CC1CCN(c2nccnc2Oc2ccc(C(=O)NCc3ccco3)cc2)CC1`, the “% Inhibition” value was -1% and the Z score was 0.13.
Taken in the same sequence, the figures for `Cc1ccc(CN(C(=O)c2ccccc2C)c2cccc(CC(=O)NCCN3CCCC3)c2)cc1` were -9% and 1.17.
Turning to `Cc1ccc(Cl)cc1N1CCN(C(=O)N2CCC(C)CC2)CC1`, the “% Inhibition” value is recorded as 0% and the Z score is listed as -0.01.
Consider `COc1cc(-c2cc(-c3cccnc3)c3c(ccc4ccccc43)n2)cc(Cl)c1O`, for which the “% Inhibition” value was 18% and the Z score came to -2.48.
Taken in the same sequence, the figures for `CC1(C)CN(C(=O)c2c(O)cnc3c(F)cccc23)C1C1CCCO1` (stereo unspecified) were -4% and 0.64.
